Measured values published in PubChem BioAssay (NCI).
Compounds without any hit were thinned out: in the full panel of roughly 83,000, 20% have a hit.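 Plates (96-well) were seeded with cells, treated with compound at one concentration, and incubated for 48 hours before percent growth was determined.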 Active and inactive are the calls of the source. The calls were made as follows: active = growth percent below 10; inactive = the rest.

Assays:
Test in all cases: NCI-60 one-dose screen, 48 h (100 = growth as untreated, 0 = no growth, -100 = all killed)
Conditions in all cases: 10 µM unless noted
[1] = tested on: HCT-15 colon
[2] = tested on: HT29 colon
[3] = tested on: SNB-75 CNS
[4] = tested on: SNB-19 CNS
[5] = tested on: U251 CNS
[6] = tested on: PC-3 prostate
[7] = tested on: SK-MEL-5 melanoma
[8] = tested on: UACC-62 melanoma
[9] = tested on: LOX IMVI melanoma
[10] = tested on: SK-MEL-28 melanoma
[11] = tested on: SK-MEL-2 melanoma
[12] = tested on: EKVX NSCLC
[13] = tested on: SN12C renal
[14] = tested on: UO-31 renal
[15] = tested on: TK-10 renal
[16] = tested on: ACHN renal
[17] = tested on: CAKI-1 renal
[18] = tested on: A498 renal
[19] = tested on: CCRF-CEM leukemia
[20] = tested on: MOLT-4 leukemia

Measured: growth

O=C(/C=C/c1cccc2ccccc12)c1ccc(NC(=O)c2ccccc2CN2C(=O)c3ccccc3C2=O)cc1
inactive: [1] 54.2% | [2] 41.7% | [3] 61.2% | [4] 76.7% | [5] 64.5% | [6] 74% | [7] 87.9% | [8] 69.3% | [9] 60.9% | [10] 96.7% | [11] 95.5% | [12] 81.4% | [13] 80.3% | [14] 50.7% | [15] 100% | [16] 73% | [17] 37.9% | [18] 88.5% | [19] 39.7% | [20] 51.2%

COc1ccc(C2CC(c3ccc(Nc4nc(Nc5ccc(F)cc5)nc(Nc5ccc(Cl)cc5)n4)cc3)=NN2C(C)=O)cc1 (stereo not given)
active: [14] -65.4%
inactive: [1] 93.6% | [2] 108% | [3] 85.5% | [4] 79.3% | [5] 86.7% | [6] 85.2% | [7] 92% | [8] 90.6% | [9] 105% | [10] 114% | [11] 96.1% | [12] 109% | [13] 103% | [15] 103% | [16] 91.7% | [17] 108% | [18] 129% | [19] 124% | [20] 93%

CCCCCCn1c(-c2ccc(C(=O)O/N=C(\N)c3ccc(OC)cc3)cc2)nc(-c2ccccc2)c1-c1ccccc1
active: [1] -41.1% | [3] -20.3% | [5] -42.9% | [6] 3.94% | [9] -91.6% | [12] -75.6% | [13] -70.3% | [14] -86.4% | [15] -73.6% | [16] -91.5% | [17] -64.5% | [18] 4.08% | [19] -35% | [20] -35.7%
inactive: [2] 22% | [4] 32.5% | [7] 49.9% | [8] 18.1% | [10] 42.1% | [11] 47.3%

O=C1c2cccc3cccc(c23)C(=O)N1Nc1nc(NC2CCCCC2)nc(N2CCOCC2)n1
inactive: [1] 93.1% | [2] 107% | [3] 88.9% | [4] 91% | [5] 97.5% | [6] 98.2% | [7] 92.7% | [8] 89.1% | [9] 91.1% | [10] 101% | [11] 109% | [12] 90% | [13] 93.9% | [14] 69.1% | [15] 129% | [16] 89.7% | [17] 76.5% | [18] 127% | [19] 90.1% | [20] 90%

C/C(=C(/c1ccccc1)c1ccc(N2C(=O)c3cccc4c(N5CCN(C)CC5)ccc(c34)C2=O)cc1)c1ccccc1
inactive: [1] 56.8% | [2] 24.8% | [3] 98.1% | [4] 88.9% | [5] 75.4% | [6] 61.4% | [7] 76.3% | [8] 73.5% | [9] 24.6% | [10] 88.4% | [11] 116% | [12] 62.4% | [13] 77.2% | [14] 66.9% | [15] 114% | [16] 89.5% | [17] 86.7% | [18] 86.3% | [19] 58% | [20] 54.3%

CCC12CCC[N+]3([O-])CCC4(C(=Nc5ccccc54)C(O)(C(=O)OC)C1)C23 (stereo not given)
inactive: [1] 108% | [2] 98.3% | [3] 92.7% | [4] 102% | [5] 108% | [6] 87.8% | [7] 116% | [8] 103% | [9] 100% | [10] 94.5% | [11] 121% | [12] 101% | [13] 99.9% | [14] 87.6% | [15] 113% | [16] 102% | [17] 103% | [18] 108% | [19] 99.9% | [20] 98.2%

Cc1ccc(C(=O)NN2C(=O)CSC2c2cccc([N+](=O)[O-])c2)cn1 (stereo not given)
inactive: [1] 109% | [2] 104% | [3] 84.6% | [4] 93.2% | [5] 95.6% | [6] 86.6% | [7] 104% | [8] 98.1% | [9] 90% | [10] 124% | [11] 100% | [12] 98.7% | [13] 96.6% | [14] 14.9% | [15] 98.3% | [16] 92.2% | [17] 79.5% | [18] 100% | [19] 90.8% | [20] 105%

C(=N/Nc1ncnc2nc[nH]c12)/c1ccccn1
active: [14] 3.16% | [17] -25.4%
inactive: [1] 35.4% | [2] 58.8% | [3] 75.5% | [4] 53.8% | [5] 32.6% | [6] 31% | [7] 16.9% | [8] 27% | [9] 19.1% | [10] 49.1% | [11] 71.5% | [12] 24.9% | [13] 36.6% | [15] 56.1% | [16] 23.4% | [18] 55% | [19] 23.7% | [20] 22.2%

COc1cc(OCc2cccc(-c3ccc(C(O)c4nccs4)cc3)c2C)cc(OC)c1CNCCNC(C)=O (stereo not given)
inactive: [1] 97.7% | [2] 92.9% | [3] 85% | [4] 94.9% | [5] 91.1% | [6] 90.2% | [7] 91.8% | [8] 90% | [9] 94.8% | [10] 94.8% | [11] 122% | [12] 97% | [13] 98.1% | [14] 89% | [15] 98.9% | [16] 101% | [17] 93.7% | [18] 88.2% | [19] 91.9% | [20] 94.9%

CC1Cc2ccccc2N1NC(=O)c1ccc(Cl)c(S(N)(=O)=O)c1 (stereo not given)
inactive: [1] 106% | [2] 99.9% | [3] 90.4% | [4] 102% | [5] 100% | [6] 88% | [7] 101% | [8] 99.4% | [9] 96.2% | [10] 104% | [11] 99.4% | [12] 108% | [13] 96.3% | [14] 83.6% | [15] 101% | [16] 98% | [17] 94.5% | [18] 114% | [19] 95.9% | [20] 86.5%

CC/C=C\C[C@@H]1C/C=C2/C(=O)C=C[C@H]2C/C=C\CCCC(=O)O1
inactive: [3] 32.2%
active: [1] -43.5% | [2] -72.4% | [4] -31.4% | [5] -94.2% | [6] -37.6% | [7] -89.3% | [8] -61.1% | [9] -77.1% | [10] -75.6% | [11] -39.2% | [12] -25.1% | [13] -28.8% | [14] -91.9% | [15] -42.5% | [16] -86.2% | [17] 9.49% | [18] -88.4% | [19] -28.7% | [20] -24.9%

O=c1ccc(N=Nc2ccccc2)ccc1Cl
inactive: [2] 27.5% | [3] 74.5% | [4] 81.8% | [5] 54.4% | [6] 56.2% | [7] 55.5% | [8] 55.7% | [10] 92.5% | [11] 77.6% | [12] 65.9% | [13] 60% | [14] 77% | [15] 111% | [16] 75.9% | [17] 76.1% | [18] 191% | [19] 31.3%
active: [1] 2.07% | [9] -77.1% | [20] -1.36%

CCOC(=O)/C=C1\S/C(=N\Nc2ccc([N+](=O)[O-])cc2[N+](=O)[O-])N(Cc2ccccc2)C1=O
inactive: [1] 35.8% | [2] 85.9% | [3] 55.7% | [4] 82.9% | [5] 71.7% | [6] 64.5% | [7] 96.8% | [8] 74.1% | [9] 86% | [10] 98.6% | [11] 102% | [12] 86.4% | [13] 57.3% | [14] 66.4% | [15] 115% | [16] 84.3% | [17] 81.1% | [18] 70.4% | [19] 39.6% | [20] 67.5%

COc1ccc(-c2nc(NCCO)[nH]c(=O)c2C#N)cc1
inactive: [1] 104% | [2] 94.7% | [3] 91.8% | [4] 105% | [5] 103% | [6] 91.4% | [7] 107% | [8] 102% | [9] 103% | [10] 108% | [11] 98.6% | [12] 110% | [13] 95.9% | [14] 90.5% | [15] 99.7% | [16] 96.5% | [17] 101% | [18] 113% | [19] 102% | [20] 98.8%

O=C(O)CCC(=O)Nc1nnc(-c2ccccc2)s1
inactive: [1] 93.7% | [2] 106% | [3] 87.8% | [4] 105% | [5] 105% | [6] 94.8% | [7] 103% | [8] 97.8% | [9] 99.5% | [10] 107% | [11] 106% | [12] 95.3% | [13] 104% | [14] 106% | [15] 111% | [16] 109% | [17] 97.8% | [18] 98.9% | [19] 106% | [20] 111%
